# Measured values published in the supplement of paper PMC13380429.
# Values without a mark were called inactive.
# Test system: Vero E6 infected with SARS-CoV-2
# Assay: SARS-CoV-2 infection rate relative to infected DMSO; higher = more infection, active = 60 or less
# Details: 24 h
row,SMILES,SARS-CoV-2 infection rate [%]
1,O/N=C/c1ccc(-c2ccc(O)c(F)c2)c(Cl)c1O (10 µM),76.5
2,O=C1[O][SbH]23[O]C(=O)C([O]2)C2[O][SbH]4([O]C(=O)C([O]4)C1[O]3)[O]C2=O [antimonyl] (10 µM),99.5
3,N#Cc1cccc(-c2nc(-c3cccnc3)no2)c1 (10 µM),98.5
4,Cc1ncc(-c2ccnc(Nc3ccc(S(C)(=O)=O)cc3)n2)n1C(C)C (0.833333 µM),99.5
5,Nc1nnc(Sc2ncc([N+](=O)[O-])s2)s1 (0.833333 µM),90.5
6,Cc1c(C)c2c(c(C)c1O)CCC(C)(C)O2 (10 µM),116
7,CC1OC2(CS1)CN1CCC2CC1 (stereo not given) [cevimeline] (10 µM),98
8,C1=N/C2=N/c3ccc(OCCN4CCCC4)c(c3)COC/C=C/COCc3cccc(c3)C(=C1)N2 [pacritinib] (0.833333 µM),80
9,Nc1ncn([C@H]2C[C@H](O)[C@@H](CO)O2)c(=O)n1 [decitabine] (10 µM),104
10,CNCC(=O)O [sarcosine] (10 µM),108
